Pf Dd2 inh: blocks in vitro growth of P. falciparum Dd2; P. falciparum Dd2 growth, SYBR Green, 72 h; Potency, µM (top dose mostly 28.9 µM), for inactives: at the top dose activity, negative = inhibition, usual class: inhibitors; 4.3% of 120,000 active; AID 1347417; active = well fitted inhibition curve with a large enough effect;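 note: plate controls were DMSO vehicle for no effect and reference drug for full effect; nearly all actives have a fitted effect of over 65% in size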
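Readout: SYBR Green fluorescence, 485 nm excitation, 535 nm emission, after ~16 h lysis at 37C. Before that, Dd2-infected red cells (2.5% hematocrit) grew 72 h with compound, 29 uM top final concentration.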
Starred values were filed as active, the others as inactive; i = inactive; ! = not active in a repeat; [ ] = dose if it differs, or a comment. Shown is part of a subset that was picked to be rich in hits. Potency is the fitted concentration of half-maximal effect.

SMILES	Pf Dd2 inh
COc1ccccc1NC(=O)C1=C(C)Nc2nnnn2C1c1ccc(C(F)(F)F)cc1 (stereo not drawn)	-16%
CCS(=O)(=O)N1CCC(CC(=O)NCc2ccccc2)C1 (stereo not drawn)	32%
O=C(NCCc1ccc(Cl)cc1)c1nc(-c2cc(Cl)cc(Cl)c2)c2ccccn12	i
Cc1cc(/C=C(\C#N)C(=O)Nc2ccccc2)c(C)n1-c1ccc(F)cc1	-15%
CC(C)(C)c1ccc(C(=O)Nc2cc(-c3nc4ccccc4o3)ccc2Cl)cc1	22%
O=C1CC2(CCN(CC3CCCCC3)CC2)Oc2cc(Cl)ccc21	1.4µM*
CCCCCN1C(C(=O)c2ccccc2)=C(NC(=O)c2ccc(OC)c(OC)c2)c2ccccc2S1(=O)=O	89%
O=C(N[C@H](Cc1ccncc1)C1CC(O)C1)c1cccn2cnnc12 (stereo partly drawn)	2%
COCCN1C(=O)c2ccccc2C(C(=O)NCCCOC(C)C)C12CCCCC2 (stereo not drawn)	-7%
CCOc1ccccc1CN1C[C@@H](CO)[C@H](NC(=O)C2CC2)C1	7.9µM*
COCc1nnc2n1CCC(NC(=O)C1(c3ccccc3)CCCC1)CC2 (stereo not drawn)	i
COCC1CN(C2CCC2)CC12CCN(C(=O)c1ccc(OC)c(F)c1)CC2 (stereo not drawn)	5µM*
Cn1cnc(S(=O)(=O)N2CCCC(CO)CCNC(=O)CC2)c1 (stereo not drawn)	5%
COc1ccccc1OCC(=O)c1ccc2c(c1)N(CCCC(=O)N1CCOCC1)C(=O)CO2	i
Cc1c([C@@H]2C[C@H](NC(=O)c3ccccc3)C[C@H](C(C)(C)C)O2)cnn1C	-16%
CC(C)C(=O)NCC1Cn2cccc2C(=O)N1Cc1ccccc1 (stereo not drawn)	i
COc1ccc2nc(C[C@@H]3C[C@@H](C(C)C)[C@H](CNC(=O)CCC(=O)O)C=C3C)[nH]c2c1	-23%[44.1 µM]
COCC1CN(C2CCC2)CC12CCN(C(=O)COc1cccc(C)c1)CC2 (stereo not drawn)	5µM*
COc1cccc([S+](=O)([O-])N2CCC3(CC(C)=NO3)C2)c1 (stereo not drawn)	-6%[44.1 µM]
COc1cccc(CN2CC[C@H](c3nnc(-c4ccco4)o3)C2)c1	i
O=C(NCc1ccc(F)cc1)c1cc(C2CC2)nc2onc(C3CCCNC3)c12 (stereo not drawn)	8.9µM*
Cc1ccc(-c2nnc3c4ccccc4c(C)nn23)cc1NC(=O)c1ccccc1	3%
COc1ccc2nc3n(c2c1)[C@@H](CNS(=O)(=O)c1ccccc1)COC3	8.9µM*
CN1C[C@@H](NC(=O)c2ccc(-c3ccccc3)cc2)C[C@H]1c1nc(-c2ccncc2)no1	11µM*
CCOc1ccccc1NC(=O)Nc1cc2c(cc1N1CCCCC1)n(CC)c(=O)n2CC	11µM*
SMILES	Pf Dd2 inh
COc1ccc(CNC(=O)c2cc3cn(C(C)C)cc3s2)cc1	i
Cc1c(C(=O)Nc2ccc(F)c(C(F)(F)F)c2)sc2nc(-c3ccccc3)cn12	11µM*
O=C(CSc1nnc2[nH]c(=O)cc(-c3ccccc3)n12)Nc1ccc(OC(F)(F)F)cc1	5%
Cc1ccc(OCC(=O)Nc2ccc(C(=O)OCc3cc(=O)n4nc(C5CC5)sc4n3)cc2)cc1	-17%
O=C(NCC1CN(Cc2ccccn2)CC12CN(c1ccccc1)C2)c1ccccc1 (stereo not drawn)	i
COc1ccc(-c2ccc3nc(-c4cccc(C)c4C)oc3c2)c(OC)c1OC	-3%
COc1ccc(Cl)cc1NC(=O)CSc1nnc2[nH]c(=O)cc(C)n12	i
CCNC(=O)O[C@@H]1CO[C@H]2[C@@H]1OC[C@@H]2NCC1CCCCC1	-15%[44.1 µM]
COc1cccc(S(=O)(=O)N2CCN(C3CCN(CCC(C)C)C3=O)CC2)c1 (stereo not drawn)	-29%
Brc1ccc(CN2CCC(c3nc4ccncc4[nH]3)C2)cc1 (stereo not drawn)	10µM*!
O=C(Cn1ccn2nc(-c3ccc(F)cc3)c(CO)c2c1=O)Nc1ccccc1Cl	i
O=C1Cc2c(-c3ccccc3Cl)n[nH]c2CN1CC1CCOCC1	-15%[44.1 µM]
COC(=O)c1ccc(NC(=O)c2c(-c3ccccc3)c(-c3ccccc3)nn(C)c2=O)cc1	i
CCC(C(=O)N1CCN(Cc2ccc(C)c(C)c2)C(=O)C1)n1cccn1 (stereo not drawn)	-9%
O=C1Cc2c(-c3ccccc3)n[nH]c2CN1CCOc1ccccc1	-21%[44.1 µM]
O=C(NCCCN1CCOCC1)c1ccc(N2CC3CC(C2)[C@H]2CCCC(=O)N2C3)nc1 (stereo partly drawn)	-30%
CCCCN(CCCC)CCNC(=O)c1cc(-c2cccnc2)nc2ccc(S(=O)(=O)N3CCC(C)CC3)cc12	-25%
COc1ccc(CNC(=O)C(CC(C)C)NS(=O)(=O)c2ccc3c(c2)oc(=O)n3C)cc1 (stereo not drawn)	46%
O=C1CC2CCCC(C1)N2C(=O)c1ccccc1	7%[44.1 µM]
NC(=O)C1CCN([C@H]2[C@@H]3OC[C@@H](O3)[C@@H](NC(=O)Nc3ccccc3)[C@@H]2O)CC1	14%[44.1 µM]
COc1ccc(-c2nc(CN3CCC(C(=O)NCCc4ccccc4)CC3)c(C)o2)cc1OC	i
CNC(=O)[C@@H](c1ccc(Cl)cc1)N1CCC[C@H]1C(=O)NCC1CC1	-14%[44.1 µM]
COc1cccc(CNC(=O)[C@@H]2C[C@@H](O)CN2C2CCN(C(=O)CCCc3ccccc3)CC2)c1	-10%
Cc1ccccc1Cn1c(SCc2ccc(C(=O)NC(C)c3ccccc3)cc2)nc2ccncc21 (stereo not drawn)	6.3µM*

Bioassay records (PubChem BioAssay)
